The record followed here is PubChem BioAssay (Tox21).

Molecules are shown by their SMILES. Results filed as inconclusive are left out. Where a call stands in place of a potency, no number is given. Values without a mark were called inactive. Active and inactive are the calls of the source. The call rests on the fitted dose curve; in most records, active means well fitted inhibition curve with a large enough effect in the signal ratio in the repeat runs (not every such curve was filed as active); inconclusive means weak or mixed curves; inactive means flat fitted curve, though single readings scatter; the % refers to the signal ratio.
Potency means the concentration at half of the fitted maximal effect.

Chain of Progesterone receptor (Homo sapiens) (P06401 whole entry, looked up): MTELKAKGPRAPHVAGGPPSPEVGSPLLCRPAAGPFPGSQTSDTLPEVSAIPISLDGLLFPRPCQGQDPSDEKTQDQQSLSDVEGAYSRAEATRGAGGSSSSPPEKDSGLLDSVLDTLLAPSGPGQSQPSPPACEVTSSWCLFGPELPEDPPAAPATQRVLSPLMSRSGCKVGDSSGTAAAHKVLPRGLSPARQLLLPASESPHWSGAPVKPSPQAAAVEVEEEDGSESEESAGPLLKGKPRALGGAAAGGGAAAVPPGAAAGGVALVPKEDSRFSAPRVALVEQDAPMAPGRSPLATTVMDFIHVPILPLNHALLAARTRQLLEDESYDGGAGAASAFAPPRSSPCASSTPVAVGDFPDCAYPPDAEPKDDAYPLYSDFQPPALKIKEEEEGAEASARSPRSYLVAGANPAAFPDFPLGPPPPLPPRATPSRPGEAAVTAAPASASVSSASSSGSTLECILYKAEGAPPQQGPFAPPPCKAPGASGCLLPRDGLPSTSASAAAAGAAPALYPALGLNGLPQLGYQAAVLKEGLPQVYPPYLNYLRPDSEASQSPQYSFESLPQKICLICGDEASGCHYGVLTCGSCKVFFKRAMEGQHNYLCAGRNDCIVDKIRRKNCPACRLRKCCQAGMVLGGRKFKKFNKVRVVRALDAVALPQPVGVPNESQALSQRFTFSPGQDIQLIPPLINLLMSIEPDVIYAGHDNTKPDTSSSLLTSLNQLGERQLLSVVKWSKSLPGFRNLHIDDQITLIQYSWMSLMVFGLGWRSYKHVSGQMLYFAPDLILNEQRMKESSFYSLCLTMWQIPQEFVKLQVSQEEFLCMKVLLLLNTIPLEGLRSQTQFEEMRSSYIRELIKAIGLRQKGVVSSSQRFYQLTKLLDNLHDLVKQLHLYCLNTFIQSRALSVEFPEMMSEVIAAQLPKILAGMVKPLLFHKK

The assay concerns the target Progesterone receptor (Homo sapiens) (UniProt P06401). As to the kind of experiment: qHTS assay to identify small molecule antagonists of the progesterone receptor (PR) signaling pathway (AID 1346795). The following applies: PR-UAS-bla HEK293T, beta-lactamase FRET ratio, 16 h; series mostly up to 92.4 µM. An excerpt: National Center for Advancing Translational Sciences [NCATS]
NIH Chemical Genomics Center [NCGC]
U.S. Environmental Protection Agency [EPA]
National Institutes of Environmental Health Sciences [NIEHS]
National Toxicology Program [NTP]
U.S. Food and Drug Administration [FDA]
Progesterone receptor (PR), a nuclear hormone receptor, plays an important role in development, metabolic homeostasis and reproduction. […] Endocrine disrupting chemicals (EDCs) and their interactions with steroid hormone receptors like PR causes disruption of normal endocrine function. To identify the compounds that inhibit PR signaling, a PR-UAS-bla GripTite cell line i.e. PR-UAS-bla HEK293T (Invitrogen, Carlsbad, CA, USA) containing a beta-lactamase reporter gene under the control of an Upstream Activator Sequence (UAS) was used to screen Tox21 10K compound library.
Tox21 Assay Protocol Summary:
PR-UAS-bla HEK293T cells were dispensed at 3,000 cells/4 uL of assay medium containing 2% charcoal stripped FBS per well into black wall/clear-bottom 1536-well plates using a Multidrop Combi (ThermoFisher Scientific, Waltham, MA) dispenser. After the assay plates were incubated at a 37C and 5% CO2 for 6 hr, 23 nL of compounds dissolved in DMSO, positive controls or DMSO only was transferred to the assay plate by a Pintool station (Kalypsys, San Diego, CA), followed by addition of 1 uL (1nM as final concentration) of Promegestone (R5020) in assay medium using a BioRAPTR FRD (Flying Reagent Dispenser, Aurora Discovery, San Diego, CA). The plates were incubated at 37C and 5% CO2 for 16 hr. Then 1 uL of LiveBLAzer B/G FRET substrate was added using a FRD. After the plates were incubated at room temperature for 2 hours, fluorescence intensity was measured by an Envision plate reader (PerkinElmer, Shelton, CT).
On the technique in general: qHTS replaces the single test concentration by a dilution series.
Turning to `CCCCCCCN`, the Potency result is “inactive”.

Regarding `COc1cc2nc(Cl)nc(N)c2cc1OC`, the Potency entry is “inactive”.

`COc1ccc(C)cc1[N+](=O)[O-]`: the Potency result was “inactive”.

With `CC(C)(CO)[N+](=O)[O-]`, the Potency result is “inactive”.

Take `CCOC(=O)C(F)(F)F`: the Potency entry was “inactive”.

As to `O=[N+]([O-])c1cccc(S(=O)(=O)O)c1`, the Potency result is “inactive”.

For `CCN(CC)CCNc1ccc(CNC=O)c2sc3ccc(OC)cc3c(=O)c12`, the Potency is 43.3 µM (active).

Turning to `CCCCCCCC#N`, the Potency entry is “inactive”.

For `CC(=O)c1ccc2c(c1)N(CCCN(C)C)c1ccccc1S2`, the Potency entry was “inactive”.

As to `CC[N+](C)(CC)CCOC(=O)C(O)(c1ccccc1)C1CCCCC1` (stereo not given), the Potency result was “inactive”.

Turning to `CCN(CC)CCNC(=O)c1cc(Br)c(N)cc1OC`, the Potency entry is “inactive”.

Take `c1cc(CCCc2ccncc2)ccn1`: the Potency is 54.5 µM (active).

Turning to `CC[N+]1(CC)CCC(=C(c2ccccc2)c2ccccc2)C1C` (stereo not given), the Potency entry is “inactive”.

Take `CCC(Cl)CCC(Cl)C(Cl)CC(Cl)C(Cl)C(Cl)CCl` (stereo not given): the Potency result is “inactive”.

As to `O=C(O)c1ccc(S(=O)(=O)O)cc1C(=O)O`, the Potency result was “inactive”.

In the case of `CN1Cc2cc(C(=O)N3CCC(C4CCNCC4)CC3)ccc2NC(CC(=O)O)C1=O` (stereo not given), the Potency result was “inactive”.

As for `O=C1C(O)=C(O)C(=O)C(O)=C1O`, the Potency result was “inactive”.

As to `CCCCCCCCCCCc1ccccc1`, the Potency entry is “inactive”.

For the molecule `CC1=CC=C(C(C)C)CC1`, the Potency result is “inactive”.

In the case of `COC(C)OC`, the Potency result is “inactive”.

Turning to `NCCCN1CCOCC1`, the Potency entry was “inactive”.

On to `O=C(O)c1ccc(-n2nc(-c3ccccc3O)nc2-c2ccccc2O)cc1`, for which the Potency was 6.68 µM (active).

Turning to `CC1=CCCC(C)(C)C12CCC(C)O2` (stereo not given), the Potency result was “inactive”.

With `O=P(O)(OCc1ccccc1)OCc1ccccc1`, the Potency entry was “inactive”.

As to `C=CCOC(=O)CCC1CCCCC1`, the Potency result was “inactive”.

On to `CN(C)c1ccc(/C=C/c2ccc([N+](=O)[O-])cc2)cc1`, for which the activity change, negative = inhibition is -17.2% [at 8.39 µM].

For `Brc1c2ccccc2c(Br)c2ccccc12`, the activity change, negative = inhibition is 3.87% [at 8.39 µM].

Regarding `C1CCCNCCC1`, the Potency entry was “inactive”.

Regarding `Cc1ccc(C(C)OC(=O)C2(C)CCC(C(=O)O)C2(C)C)cc1` (stereo not given), the Potency entry is “inactive”.

Regarding `CCCCc1ncc(/C=C(\Cc2cccs2)C(=O)O)n1Cc1ccc(C(=O)O)cc1`, the Potency result is “inactive”.

For `O=[N+]([O-])c1ccc(NCCO)c(OCCO)c1`, the Potency entry is “inactive”.

In the case of `CCCn1cnc2c1c(=O)n(CCCCC(C)=O)c(=O)n2C`, the Potency result was “inactive”.

Regarding `OCCN1CCN(CCCN2c3ccccc3C=Cc3ccccc32)CC1`, the Potency result is “inactive”.

Consider `Cc1oc2c(NC(=O)c3c(Cl)cccc3Cl)cccc2c1C(C)(C)O`, for which the Potency is 24.3 µM (active).

Regarding `COc1ccnc(CS(=O)c2nc3ccc(OC(F)F)cc3[nH]2)c1OC` (stereo not given), the Potency result was “inactive”.

Turning to `O=C(NCC1CN(c2ccc(N3CCOCC3=O)cc2)C(=O)O1)c1ccc(Cl)s1` (stereo not given), the Potency result is “inactive”.

In the case of `CC(C)(C)Cl`, the Potency result was “inactive”.

`CCCCCCCCCCCCCCCCOS(=O)(=O)O`: the Potency result was “inactive”.

For the molecule `COc1cc2c(cc1OC)C(C(C(=O)N(CCc1ccc(OC)c(OC)c1OC)CCc1ccc(OC)c(OC)c1OC)c1ccccc1)=NCC2` (stereo not given), the Potency result is “inactive”.

Consider `CC1=CC[C@H](C(C)C)C=C1`, for which the Potency entry is “inactive”.
